± gives the standard deviation of the averaged measurements. Over roughly 25,000 sequences, “ln(normalized median fluorescence intensity)” has its median near 8.6; the highest 2% begin near 10. The full list was thinned out, with the highest values kept by preference.
The sequences below were run on PfAP2-EXP AP2 domain (GST-tagged) (assay: gcPBM binding intensity (ln(normalized median fluorescence intensity)); higher = stronger DNA binding).
In short: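 An Agilent 4 × 180k array of primer-extended double-stranded 36-bp intergenic genomic probes, with negative controls, was incubated for 1 h with GST-tagged P. falciparum DNA-binding domains expressed in E. coli. Alexa488 anti-GST antibody detected bound protein, scanned at 488 nm. Binding intensity is the highest Masliner-normalised natural-log median intensity across replicate spots of either probe orientation.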

Q: For “CATAGATACATACACGCACACACATATATATATATA [CACACA_site13]”, which “gcPBM binding intensity (ln)” value is on record?
A: 9.97 ± 0.36

Q: With “ATAATAATAGTAATATGTACATATATATATATATAT [XGTACX_site7437]” as the sequence, how does the “gcPBM binding intensity (ln)” value read?
A: 10.2 ± 0.53

Q: Which “gcPBM binding intensity (ln)” value does the source give for “GTTATATGTTATATATATATATATATATATATATAT [TGCATGCA_negctrl_site428]” here?
A: 10.2 ± 0.65

Q: “CGAACAAACAAATAAACACACAAAAAAAGATATATA [CACACA_site6944]” was tested. Which “gcPBM binding intensity (ln)” value did it give?
A: 8.72 ± 0.57

Q: How did the “gcPBM binding intensity (ln)” value turn out when “AAAATATATATAAATGCATGCATAATGAAATATATA [TGCATGCA_site39]” was run?
A: 9.95 ± 0.21

Q: How did the “gcPBM binding intensity (ln)” value turn out when “ATATAAAAAGTGTATCGTACATTTACTTATTTTATA [XGTACX_site6249]” was run?
A: 8.46 ± 0.3

Q: How did the “gcPBM binding intensity (ln)” value turn out when “ATATATTTTTTAAATTTAAAAATTATAAAATTTATA [TGCATGCA_negctrl_site36]” was run?
A: 8.16 ± 0.45

Q: With “GTAATACCCAAACACACACACATACCCATATATATA [CACACA_site5510]” as the sequence, how does the “gcPBM binding intensity (ln)” value read?
A: 8.88 ± 0.52

Q: “AAGAAAAGTAAATATGCATGTAGGGTAGGTTATTTT [TGCATGCA_site46]” was tested. Which “gcPBM binding intensity (ln)” value did it give?
A: 8.94 ± 0.23

Q: “AAAAAAAAAAAAAAAAGTACAAAAAGGAGAAAGATA [XGTACX_site7862]” was tested. Which “gcPBM binding intensity (ln)” value did it give?
A: 8.9 ± 0.47

Q: “TTTATTAATTAAACCATACACACATAATTTTTTTAT [CACACA_site842]” was tested. Which “gcPBM binding intensity (ln)” value did it give?
A: 8.34 ± 0.47

Q: “CCATAAAAAGGATACACACACACACGCACATATATA [CACACA_site6550]” was tested. Which “gcPBM binding intensity (ln)” value did it give?
A: 8.73 ± 0.5

Q: Which “gcPBM binding intensity (ln)” value does the source give for “TTGTTCTTTCAAATTATACACACCAAAAAAAAAAAA [CACACA_site3070]” here?
A: 8.53 ± 0.4

Q: Which “gcPBM binding intensity (ln)” value does the source give for “TTTTAATAATATGGATGTACATAAAAATAAATAAAT [XGTACX_site7937]” here?
A: 9.04 ± 0.38

Q: How did the “gcPBM binding intensity (ln)” value turn out when “TATATATATATATGGGGTACAAATGGTCAGTATTAT [XGTACX_site1223]” was run?
A: 10.2 ± 0.21

Q: “TTTTTTTTTTTTTATTGTACATACTTTTAAATATAT [XGTACX_site4303]” was tested. Which “gcPBM binding intensity (ln)” value did it give?
A: 8.55 ± 0.59

Q: “TATATAAAAATCAATTGTACTTTTTTTTTTTTTTTT [XGTACX_site7327]” was tested. Which “gcPBM binding intensity (ln)” value did it give?
A: 8.52 ± 0.16

Q: For “TTTTGATATATGAATATTAAGTTATATAATATTTTA [TGCATGCA_negctrl_site39]”, which “gcPBM binding intensity (ln)” value is on record?
A: 7.92 ± 0.28

Q: How did the “gcPBM binding intensity (ln)” value turn out when “AAATAATAAATTATAACACACATATATATATATATA [CACACA_site4045]” was run?
A: 10 ± 0.47

Q: With “AAAAAAAAAAAAAAATGTACATATATATAAATATAT [XGTACX_site6768]” as the sequence, how does the “gcPBM binding intensity (ln)” value read?
A: 8.34 ± 0.4

Q: How did the “gcPBM binding intensity (ln)” value turn out when “TCATAAATTAAACAAACACACACGTTCTTTTATTTA [CACACA_site713]” was run?
A: 8.38 ± 0.33

Q: For “TTTTTAATTTTTTTTAAACACACACCGTACATTCAA [CACACA_site7925]”, which “gcPBM binding intensity (ln)” value is on record?
A: 8.54 ± 0.38

Q: For “ATGAAGATTTAAAAATGTACATATGATCTATGTCCT [XGTACX_site8409]”, which “gcPBM binding intensity (ln)” value is on record?
A: 8.38 ± 0.36

Q: How did the “gcPBM binding intensity (ln)” value turn out when “TAAATATAAACACAAACACACACATATATATATATA [CACACA_site7978]” was run?
A: 10.1 ± 0.42

Q: With “CATAATATATATTGAGCATGCTACTATTGTTAGAAA [TGCATGCA_site740]” as the sequence, how does the “gcPBM binding intensity (ln)” value read?
A: 9 ± 0.31

Q: How did the “gcPBM binding intensity (ln)” value turn out when “TATTTATTGTGATACTTATATTATTTTATGATTAAA [CACACA_negctrl_site901]” was run?
A: 8.27 ± 0.37

Q: For “AACATAAAAAAAATATGTACATATATAATATATATA [XGTACX_site3764]”, which “gcPBM binding intensity (ln)” value is on record?
A: 8.85 ± 0.23

Q: With “TAAATAATATCTATCACACACGCATATATACATATA [CACACA_site2622]” as the sequence, how does the “gcPBM binding intensity (ln)” value read?
A: 8.32 ± 0.44

Q: With “TAAAAATCCACAAGCACACAAATGTACATATATATA [CACACA_site2462]” as the sequence, how does the “gcPBM binding intensity (ln)” value read?
A: 8.71 ± 0.24

Q: “CATATATATATATATACACACATATATATTTTCTTT [CACACA_site1457]” was tested. Which “gcPBM binding intensity (ln)” value did it give?
A: 8.69 ± 0.15

Q: “ATATATATATATATATGTACTTATTTATTTATTTAT [XGTACX_site4645]” was tested. Which “gcPBM binding intensity (ln)” value did it give?
A: 10.2 ± 0.51

Q: For “AATATATCATAATGATGTACAAGTAAAACCGTTACA [XGTACX_site4280]”, which “gcPBM binding intensity (ln)” value is on record?
A: 8.74 ± 0.52

Q: For “AAAAAAAAAAAAAACACACACACACCCAAATATATA [CACACA_site1169]”, which “gcPBM binding intensity (ln)” value is on record?
A: 8.71 ± 0.3

Q: For “TTTCTTTCTTCACATATATATATATATATATTTATA [TGCATGCA_negctrl_site341]”, which “gcPBM binding intensity (ln)” value is on record?
A: 8.83 ± 0.3

Q: With “ATTATATTTCAATTATGTACATATAAAATGAATAAA [XGTACX_site4204]” as the sequence, how does the “gcPBM binding intensity (ln)” value read?
A: 8.43 ± 0.38

Q: “TTTATATTGTTTTATTGTACATATATATTTATACAT [XGTACX_site6821]” was tested. Which “gcPBM binding intensity (ln)” value did it give?
A: 8.81 ± 0.4

Q: With “TATAAATATAAATATACACACATATATATATATATA [CACACA_site1678]” as the sequence, how does the “gcPBM binding intensity (ln)” value read?
A: 9.99 ± 0.4

Q: How did the “gcPBM binding intensity (ln)” value turn out when “ATAAGAAGGAACATAAATATATCATAAAAAAAAAAA [GTGCAC_negctrl_site169]” was run?
A: 8.56 ± 0.35

Q: For “ATATATATATATATATGTACATATATCTACATATAT [XGTACX_site7588]”, which “gcPBM binding intensity (ln)” value is on record?
A: 10.2 ± 0.14

Q: How did the “gcPBM binding intensity (ln)” value turn out when “AAAAAAAAAAAAAGGTGTACATAAGTAAATTCATAT [XGTACX_site4206]” was run?
A: 8.7 ± 0.54

Q: With “TCATTTTATTTTTTCACACACACATATATATATATA [CACACA_site3333]” as the sequence, how does the “gcPBM binding intensity (ln)” value read?
A: 10.1 ± 0.33

Q: “AATAAATAAAAAACATGTACAAATATAATATAGCAT [XGTACX_site6429]” was tested. Which “gcPBM binding intensity (ln)” value did it give?
A: 9.18 ± 0.5

Q: With “TATCACAAAATATACTGTACATACAGGCAGTAATAT [XGTACX_site2487]” as the sequence, how does the “gcPBM binding intensity (ln)” value read?
A: 8.71 ± 0.34

Q: “TTGTATATATATGGAAAAATATATATATATATATAT [GTGCAC_negctrl_site591]” was tested. Which “gcPBM binding intensity (ln)” value did it give?
A: 10.3 ± 0.29

Q: “ACAAAAATATTATATTGTACATTATTAGTTCATATT [XGTACX_site6750]” was tested. Which “gcPBM binding intensity (ln)” value did it give?
A: 8.5 ± 0.3

Q: “AAAAAAAAAATTAAAACATGCATAAATAAATATATT [TGCATGCA_site866]” was tested. Which “gcPBM binding intensity (ln)” value did it give?
A: 8.73 ± 0.37

Q: For “CTGTGTTTTGGTTGTACACACGCTACATTCTATATT [CACACA_site2698]”, which “gcPBM binding intensity (ln)” value is on record?
A: 9.16 ± 0.28
